The list is not random: actives were taken first. Their share in the collection is about 5.8%.
uPA surface inh: inhibitors of cell surface uPA generation | cell surface uPA generation assay, qHTS | Potency, µM (doses to about 38.3 µM), for inactives: top-dose activity change, negative = inhibition, most hits filed as inhibitors | 330,000 compounds, 0.31% hits | AID 540303; active = well fitted inhibition curve with a large enough effect; inconclusive = small, poorly fitted or top-dose-only effect; inactive = no such curve, though single readings can be large or run the other way; tested in mouse RAW 264.7 cells; note: potency is the fitted concentration of half-maximal effect; % is set by controls: 0 for no effect and ±100 for the full control effect; nearly all actives have a fitted effect of over 55% in size
VP16 counter: inhibits Gal4-VP16 luciferase reporter, ROR gamma counter-screen; 310,000 compounds, 3.5% hits; Potency, µM (highest dose often 53.6 µM), for the others: at the top dose activity, negative = inhibition, hits mostly inhibitors; Drosophila S2 Gal4-VP16 UAS-luciferase, luminescence, 20 h;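 note: Gal4-VP16 expression switched on by copper sulfate through the metallothionein promoter; potency is the fitted concentration of half-maximal effect; % is set by controls: 0 for no effect and ±100 for the full control effect; nearly all actives have a fitted effect of over 50% in size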
TRPV1 agonist: activates the human vanilloid receptor TRPV1 | Q8NER1 | TRPV1-expressing cells, Fluo-8 calcium influx, agonist mode | activation, % at 8.33 µM | 320,000 compounds, 0.19% hits; in the data active = activation above about 80%; inconclusive = between about 30% and that limit; note: 0% is about no effect
Target sequence (Q8NER1 whole entry, looked up): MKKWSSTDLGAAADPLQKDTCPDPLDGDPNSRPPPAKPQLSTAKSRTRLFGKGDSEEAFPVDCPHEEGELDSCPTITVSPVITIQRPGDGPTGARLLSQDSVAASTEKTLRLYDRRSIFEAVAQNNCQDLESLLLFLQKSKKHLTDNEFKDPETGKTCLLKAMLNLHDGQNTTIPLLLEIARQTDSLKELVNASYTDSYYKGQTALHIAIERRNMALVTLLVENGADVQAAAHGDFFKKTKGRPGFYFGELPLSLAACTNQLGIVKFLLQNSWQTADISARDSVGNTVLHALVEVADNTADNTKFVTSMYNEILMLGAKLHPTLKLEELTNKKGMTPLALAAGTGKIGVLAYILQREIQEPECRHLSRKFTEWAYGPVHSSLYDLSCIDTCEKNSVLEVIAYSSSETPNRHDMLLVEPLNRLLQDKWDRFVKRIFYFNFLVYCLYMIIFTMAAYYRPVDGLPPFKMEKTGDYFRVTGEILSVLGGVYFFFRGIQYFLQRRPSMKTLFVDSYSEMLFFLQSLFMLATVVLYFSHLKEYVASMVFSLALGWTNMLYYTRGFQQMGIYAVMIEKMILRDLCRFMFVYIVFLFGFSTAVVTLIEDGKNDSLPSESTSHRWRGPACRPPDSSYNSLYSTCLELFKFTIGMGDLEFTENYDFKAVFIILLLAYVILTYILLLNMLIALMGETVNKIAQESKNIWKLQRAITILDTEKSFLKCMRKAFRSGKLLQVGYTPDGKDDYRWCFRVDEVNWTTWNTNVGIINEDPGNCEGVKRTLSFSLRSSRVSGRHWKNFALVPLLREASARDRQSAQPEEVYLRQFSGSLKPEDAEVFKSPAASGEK
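Fluo-8 calcium influx in TRPV1-expressing cells, kinetic read (ex 480/em 520 nm). Compound added and read 3 min for agonist activity, followed by capsaicin at EC20 final and 2 min further read for enhancement.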
TRPV1 potentiator: enhances activation of the human vanilloid receptor TRPV1; Q8NER1; TRPV1-expressing cells, Fluo-8 calcium influx, capsaicin EC20 potentiation; potentiation, % at 8.33 µM; 320,000 compounds, 0.02% hits; in the data active = potentiation above about 80%; inconclusive = between about 30% and that limit; note: 0% is about no effect
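TRPV1-expressing cells were cultured overnight at 35.5C and loaded with Fluo-8 calcium dye for 40 to 90 min at room temperature. After a 10 s baseline, compound was added and calcium influx was read kinetically for 3 min (ex 480/em 520 nm).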
RORg inh: blocks mouse ROR gamma transcriptional activity; 310,000 compounds, 5.4% hits; Drosophila S2 Gal4-RORgamma UAS-luciferase reporter, 20 h; P51450; Potency, µM (highest dose often 53.6 µM), inactives show at the highest dose activity change, negative = inhibition, most hits filed as inhibitors; note: potency is the fitted concentration of half-maximal effect; % is set by controls: 0 for no effect and ±100 for the full control effect; nearly all actives have a fitted effect of over 60% in size
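A Gal4/UAS one-hybrid system in insect cells: metallothionein-promoter Gal4–ROR gamma fusion plus Photinus luciferase reporter. Copper sulfate 700 uM final, 20 hr ambient incubation, luminescent detection after 10 min with reagent.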
An asterisk follows results filed as active; u = inconclusive; x = no result given; [ ] = dose if it differs, or a comment. Unless noted, calls come from the whole dose curve; as a rule, active = well fitted curve in the direction sought with a large enough effect; inconclusive = small, poorly fitted or top-dose-only effect, or another doubt; inactive = no such curve, though single readings can be large; an effect the other way counts as inactive or inconclusive.

SMILES | uPA surface inh | VP16 counter | TRPV1 agonist | TRPV1 potentiator | RORg inh
CC(C)CN(CC(C)C)S(=O)(=O)N1CCC(C(=O)NC2CCCCCCC2)CC1 | 3.5% | -0.9% | 83.7* | 5.4 | 12.1%
COCCCn1c(-c2ccccc2Cl)n[nH]c1=S | 4.4% | u | 2.8 | 0.9 | 15.8µM*
N#Cc1cccc(NC(=O)N2CC3(CCN(C(=O)c4ccco4)CC3)C2)c1 | x | -12.3% | x | x | 0.1%
O=C(/C=C/c1ccccc1)CC(O)(c1ccccc1)C(F)(F)F (stereo unspecified) | -13.2% | u | 14.0 | 2.0 | u
COC(=O)c1ccc(C(NC(=O)OCc2ccccc2)/C(=C/[C@@H](C)C(=O)NCc2cc(C)n(C)n2)c2cccnc2)cc1 (stereo partly specified) | x | -11.9% | x | x | 1.0%
Cc1nc2cc(-c3cccc(F)c3)nn2c(N2CCN(C(=O)c3ccco3)CC2)c1C | 10.6% | 9.4% | 81.2* | -20.1 | 37.2%
C/C(CC(=O)NC(C)(C)C)=N\NC(N)=S | -3.2% | u | -0.1 | -5.4 | 11.2µM*
CCn1cc(C2=NCC(C)O2)c2ccccc21 (stereo unspecified) | x | u | -5.1 | 11.8 | 17.8µM*
Cc1ccc(C(=O)NCCc2ccccc2)cc1 | u | 3.98µM* | 83.7* | -12.3 | 4.47µM*
CCCCOc1ccc(CSC2=NCCN2)cc1[N+](=O)[O-] | 6.31µM* | -6.0% | 3.9 | -13.9 | -5.0%
Cc1ccc(-n2cc[nH]c2=S)cc1C | 4.6% | -91.9% | 2.0 | -7.5 | 0.0501µM*
O=S(=O)(c1ccc(Br)cc1)c1cnc2ccccc2n1 | -14.0% | u | -4.0 | 7.0 | 11.2µM*
Cc1occc1C(=O)NNC(=S)NC(=O)COc1ccc(Cl)cc1Cl | -2.0% | u | -6.6 | -7.5 | 15.8µM*
Cc1ccc(C)c(SCC(=O)NC(=O)NC2CCCC2)c1 | 11.3% | x | 2.2 | 12.8 | x
C[N+]1(C)C2CCC1CC(OC(=O)C(O)c1ccccc1)C2 (stereo unspecified) | x | -1.0% | x | x | -21.0%
COc1ccc(S(=O)(=O)Nc2cccc3c2O[C@H](CN(C)S(=O)(=O)c2ccc(Cl)cc2)[C@H](C)CN([C@H](C)CO)C3=O)cc1 | -11.0% | x | x | x | x
CC(C)Oc1ccc(C(CC(=O)O)n2cnnn2)cc1 (stereo unspecified) | 4.3% | 7.9% | -0.2 | 9.5 | -9.4%
Cc1ccc(-n2nc3c(=O)n(C(C)C(=O)NCCCc4ccccc4)nc(C)c3c2C)cc1 (stereo unspecified) | -29.4% | -6.9% | -0.6 | 0.6 | 32.0%
COc1ccc(OC2C=CC(C#Cc3ccccc3)OC2CO)cc1 (stereo unspecified) | x | 11.3%[10 µM] | x | x | -7.0%[10 µM]
C[N+]1(C)CCC[C@H]1C(=O)[O-] | x | -2.5% | x | x | 16.3%
CCNC(=S)N/N=C/c1cccc(C)c1 | 0.2% | 0.891µM* | -4.1 | -11.7 | 0.891µM*
Cn1cccc1/C=C(/C#N)C(N)=S | 12.8% | -13.6% | -4.9 | 5.7 | 1.4%
O=S(=O)(Nc1ncccn1)c1cc(Cl)ccc1Cl | -1.0% | 1.3% | -0.3 | 2.9 | -19.0%
CC(=O)Nc1cccc(C(=O)/C=C/c2ccc(/C=C/C(=O)c3cccc(NC(C)=O)c3)cc2)c1 | x | u | -2.3 | 0.2 | 10µM*
Cc1ccccc1OCC(=O)N/N=C/c1cccc(Oc2ccc([N+](=O)[O-])cc2[N+](=O)[O-])c1 | 11.2µM* | -0.2% | -5.0 | 6.9 | u
SMILES | uPA surface inh | VP16 counter | TRPV1 agonist | TRPV1 potentiator | RORg inh
Cc1ccc2[nH]c(=O)c(NC(N)=S)nc2c1 | x | u | 2.4 | 25.3 | 11.2µM*
COCC(=O)C(C(=O)OC)[C@H](CCc1ccccc1)NC(=O)OC (stereo partly specified) | x | 0.1% | x | x | 5.5%
CNc1ncnc2ccc(-c3ccccc3C)cc12 | x | u | x | x | 42.3%
O=C1C(=O)c2ccccc2C(O)=C1CCCCl | 11.2µM* | u | x | x | u
CCn1nnc(NC(=O)c2cccnc2)n1 | -2.2% | -12.4% | -2.3 | -1.7 | -5.2%
O=C(CCc1ccccc1)N1CCCC(Nc2ccc(F)cc2)C1 (stereo unspecified) | 9.9% | 11.4% | 87.4* | 15.6 | 5.2%
O=C1/C(=C/c2cccs2)NC(=S)N1C1CC1 | -9.8% | u | 14.2 | -12.2 | 7.08µM*
Cc1ccc(/C=N/NC(=O)C2COc3ccccc3O2)s1 (stereo unspecified) | -11.3% | x | u | -20.9 | x
N/C(=N\OC(=O)c1cc([N+](=O)[O-])ccc1Cl)c1ccccn1 | -24.0% | u | -1.2 | -0.8 | 3.98µM*
O=C1C=CC(=C(c2ccc(O)cc2)c2ccc(O)cc2)C=C1 | 2µM* | u | 0.6 | -6.2 | u
CC1(C)CC(=O)c2sc(NC(=O)CCS(=O)(=O)c3ccccc3)nc2C1 | 7.7% | 5.62µM* | -2.0 | u | u
CC1CC(C)(C)NC(=S)N1CC(=O)NCc1ccc(F)cc1 (stereo unspecified) | 2.7% | -18.2% | -3.3 | 11.7 | -13.4%
COc1ccccc1CNS(=O)(=O)c1ccc(-c2cnc(C3CC3)o2)cc1 | 0.282µM* | u | 2.3 | 3.9 | u
CN(CCC#N)C(=O)COC(=O)c1ccc2c(c1)C(=O)N(C1CCCCC1)C2=O | 10.7% | -24.0% | 2.0 | -1.4 | 44.0%
C/C(Cn1cnc([N+](=O)[O-])n1)=N\NC(=O)c1ccccc1F | 2.6% | x | x | x | x
CCN1C(=O)/C(=C/C=C2\C=CN(CC)c3ccccc32)SC1=S | -0.8% | -5.7% | -2.3 | 12.4 | 14.1%
Cc1ccc2nc(C)c3c(c2c1)OC(C(C)(Cl)Br)C3 (stereo unspecified) | -1.2% | -23.7% | u | -4.6 | 8.5%
CN1C(=O)NC(c2ccc(O)cc2)C2=C1CN(c1cccc3ccccc13)C2=O (stereo unspecified) | 0.2% | -0.7% | 2.9 | 19.7 | 33.2%
O=C1C(C=NCc2ccncc2)=C(O)c2ccccc21 | -2.6% | 18.1% | 3.5 | 9.3 | 20.6%
Cc1ccc(C(=O)Nc2nc3ccc(S(C)(=O)=O)cc3s2)s1 | -9.7% | u | u | -8.4 | 3.16µM*
Nc1cc(-c2ccc(Br)cc2)[nH]n1 | -1.6% | u | -6.5 | 13.8 | 13.4%
Cc1cc(C)nc(Nc2nc(-c3ccccc3)cs2)n1 | u | u | 0.0 | 7.5 | 4.47µM*
O=[N+]([O-])c1ccc(S(=O)(=O)NNC(=S)NCCc2ccccc2)cc1 | -7.3% | 11.2µM* | 1.5 | 2.0 | 8.91µM*
O=C1C(Cl)=C(NCCN2CCOCC2)C(=O)c2ccccc21 | -6.9% | u | 1.5 | 1.1 | u
Cc1cccc(C(=O)NCCCNC(=O)c2ccco2)c1 | 1.2% | -10.8% | 2.2 | 1.2 | -4.8%

Screens deposited in PubChem BioAssay by National Center for Advancing Translational Sciences (NCATS).
